RBX1-CUL1 inh = human ROC1-CUL1 E3 ligase inhibition; 140,000 compounds, 0.6% hits; in vitro K48 di-Ub FRET, acceptor:donor ratio, 45 min; AID 1347404; inhibition, % at 10 µM; in the data active = inhibition above about 25%
Target sequence (P62877 whole entry, looked up): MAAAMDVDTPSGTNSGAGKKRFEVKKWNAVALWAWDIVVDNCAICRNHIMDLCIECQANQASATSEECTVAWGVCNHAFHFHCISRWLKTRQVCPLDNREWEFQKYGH
Target sequence (Q13616 whole entry, looked up): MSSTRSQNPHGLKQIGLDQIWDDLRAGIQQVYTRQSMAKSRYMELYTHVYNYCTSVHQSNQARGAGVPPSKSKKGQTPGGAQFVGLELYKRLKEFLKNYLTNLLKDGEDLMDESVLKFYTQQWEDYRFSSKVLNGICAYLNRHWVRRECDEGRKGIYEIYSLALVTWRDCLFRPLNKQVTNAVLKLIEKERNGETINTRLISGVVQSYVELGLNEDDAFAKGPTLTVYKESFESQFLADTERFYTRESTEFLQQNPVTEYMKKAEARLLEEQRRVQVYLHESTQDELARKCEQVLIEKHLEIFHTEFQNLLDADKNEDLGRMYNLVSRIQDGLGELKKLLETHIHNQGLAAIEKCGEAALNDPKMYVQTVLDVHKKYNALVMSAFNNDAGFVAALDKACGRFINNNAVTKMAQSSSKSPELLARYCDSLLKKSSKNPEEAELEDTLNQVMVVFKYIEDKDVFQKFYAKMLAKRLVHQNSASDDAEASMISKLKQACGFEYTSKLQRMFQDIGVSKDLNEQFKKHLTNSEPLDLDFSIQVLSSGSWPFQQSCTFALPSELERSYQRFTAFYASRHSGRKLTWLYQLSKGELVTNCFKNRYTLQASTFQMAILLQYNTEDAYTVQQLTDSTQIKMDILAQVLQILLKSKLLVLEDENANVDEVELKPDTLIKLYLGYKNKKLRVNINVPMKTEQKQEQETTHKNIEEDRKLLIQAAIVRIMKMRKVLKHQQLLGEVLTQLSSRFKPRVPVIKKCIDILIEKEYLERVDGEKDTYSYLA
Numbers without * were called inactive. Only a selection was taken, and hits are over-represented in it overall.

How did S=C(NCCc1ccccn1)c1ccccc1 do in these assays?
RBX1-CUL1 inh: 6

Results for Oc1ccc(O)c(Sc2nnnn2-c2ccccc2)c1 ?
RBX1-CUL1 inh: -1

Results for O=C(NCc1ccccn1)C1CCC1 ?
RBX1-CUL1 inh: 12

How did CC(=O)c1ccc(C(=O)N(CCc2ccccc2)CC2CCCN(C)C2)s1 (stereo not given) do in these assays?
RBX1-CUL1 inh: 0

What do the screens show for `O=C(O)CCC(C(=O)O)N1C(=O)/C(=C/c2cccc(Br)c2)SC1=S` (stereo not given)?
RBX1-CUL1 inh: -3

Results for CN1CCc2c1nc1ccccc1c2NC(=O)CN1CCN(C(c2ccccc2)c2ccccc2)CC1 ?
RBX1-CUL1 inh: 4

What do the screens show for `Cc1cccc(/C(C#N)=C/c2ccc(N(C)C)cc2)c1`?
RBX1-CUL1 inh: 1

What do the screens show for `COCCNC(=O)c1c(NC(=O)c2ccc(Cl)cc2Cl)sc2c1CCCC2`?
RBX1-CUL1 inh: -2

What do the screens show for `N#CC1C(N)=Nc2oc(-c3ccccc3)nc2C1c1cccs1` (stereo not given)?
RBX1-CUL1 inh: 3

Results for Cc1c(N=Cc2cc3c(cc2[N+](=O)[O-])OCO3)cccc1[N+](=O)[O-] ?
RBX1-CUL1 inh: 91*

Results for CC1=NN(c2ccc(Cl)c(C(=O)O)c2)C(=O)/C1=C\c1cnn(-c2ccc(C)c(C)c2)c1 ?
RBX1-CUL1 inh: 100*

What do the screens show for `Cc1ccc(C(=O)CSc2nc3sc4c(c3c(=O)n2-c2ccccc2)CCC4)s1`?
RBX1-CUL1 inh: 5

How did CN1C(=O)c2ccccc2C(O)c2ccccc21 (stereo not given) do in these assays?
RBX1-CUL1 inh: -2

Results for O=C1C(=O)N(c2nnc(SCc3ccccc3F)s2)C(c2ccc(Cl)cc2)C1C(=O)c1cc2ccccc2o1 (stereo not given) ?
RBX1-CUL1 inh: -2

How did CC(C)(C)c1ccc(C(=O)N(Cc2cccs2)C2CCS(=O)(=O)C2)cc1 (stereo not given) do in these assays?
RBX1-CUL1 inh: 1

How did CC1=Nc2nnnn2C(c2ccc3c(c2)OCO3)C1C(=O)Nc1ccccc1 (stereo not given) do in these assays?
RBX1-CUL1 inh: 1

Results for O=C1c2ccccc2CCC1C=Nc1ccccc1NS(=O)(=O)c1ccccc1 (stereo not given) ?
RBX1-CUL1 inh: 8

Results for Cc1nn2c3c(nnc2c1-c1ccccc1)C(=O)CC(C)(C)C3 ?
RBX1-CUL1 inh: 1

Results for COc1ccc(OC)c(C2CC(=O)Nc3c2ccc(C)c3C)c1 (stereo not given) ?
RBX1-CUL1 inh: 4

What do the screens show for `Cc1nnc(SCC(=O)Nc2cc(Cl)cc(Cl)c2)s1`?
RBX1-CUL1 inh: -4

What do the screens show for `CCOC(=O)C1=CCCCN1n1c(C(C)C)nc2ccccc2c1=O`?
RBX1-CUL1 inh: -5

Results for CCc1ocnc1C(=O)N1CCC(C2CCN(Cc3cccc(F)c3F)CC2)C1 (stereo not given) ?
RBX1-CUL1 inh: 3

Results for Cc1nn(Cc2cccc(Cl)c2)c2nc(-c3cccnc3)[nH]c12 ?
RBX1-CUL1 inh: 2

How did O=C1c2ccccc2-c2ncccc21 do in these assays?
RBX1-CUL1 inh: -7

What do the screens show for `O=C1C(=O)c2c(C(=O)c3ccccc3)coc2C=C1Br`?
RBX1-CUL1 inh: 104*

How did COc1ccc(N=Cc2cc3c(cc2O)OC(=N)C(C#N)C3c2cccc(F)c2)cc1 (stereo not given) do in these assays?
RBX1-CUL1 inh: -3

Results for COc1cc(/C=C2\C(=O)NN(c3ccc(C)cc3)C2=O)cc(Br)c1O ?
RBX1-CUL1 inh: 12

How did Cc1ccc(/C=C/C(=O)Nc2ccccc2C(N)=O)o1 do in these assays?
RBX1-CUL1 inh: 0

How did CCOc1ccccc1/C=C1\SC(=S)N(CC(=O)O)C1=O do in these assays?
RBX1-CUL1 inh: 4

Results for CCOc1ccc(/C=C2/C(=O)NN(c3cccc(F)c3)C2=O)cc1OC ?
RBX1-CUL1 inh: -5

How did CCOc1cc(C2Oc3ccccc3C3CC(c4cccs4)=NN32)cc(Cl)c1O (stereo not given) do in these assays?
RBX1-CUL1 inh: -1

Results for O=C(O)C1CCC(C(=O)O)S1 (stereo not given) ?
RBX1-CUL1 inh: -9

How did Cc1ccc(/C=C/C(=O)O)o1 do in these assays?
RBX1-CUL1 inh: 35*

What do the screens show for `Cc1nnc(SCCNC(=O)Cn2ncc(N(C)C)cc2=O)s1`?
RBX1-CUL1 inh: 8

How did Cc1cc(Cl)ccc1NC(=O)C1CCN(S(=O)(=O)N(C)C)CC1 do in these assays?
RBX1-CUL1 inh: 1

How did Cc1ccc(-c2c3c(=O)c4ccccc4c3nc3c2c(=O)c2ccccc23)cc1 do in these assays?
RBX1-CUL1 inh: 7

How did COC(=O)c1ccc(NC(=O)c2sc3nc4cc(C)ccc4cc3c2N)cc1 do in these assays?
RBX1-CUL1 inh: 6

How did Cc1ccc2c(c1)NC(C)(C)c1ssc(=Nc3ccc(Cl)c(Cl)c3)c1-2 do in these assays?
RBX1-CUL1 inh: -1

How did Cc1cc(C)nc(NS(=O)(=O)c2ccc(NC(=O)c3ccc(Cl)cc3Cl)cc2)n1 do in these assays?
RBX1-CUL1 inh: -5

Results for CCNS(=O)(=O)c1ccc(C(C)(C)C)cc1 ?
RBX1-CUL1 inh: -9

How did COc1ccc(C2C3=C(N=c4s/c(=C/c5ccc(O)c([N+](=O)[O-])c5)c(=O)n42)c2ccccc2CC3)cc1 (stereo not given) do in these assays?
RBX1-CUL1 inh: 44*

Results for CCOc1cc(/C=C2\C(=O)NN(c3ccccc3)C2=O)ccc1OCc1ccccc1C ?
RBX1-CUL1 inh: 10

How did CCOc1cc(/C=C2\C(=O)NN(c3cccc(Cl)c3)C2=O)c(Br)c(Br)c1O do in these assays?
RBX1-CUL1 inh: 62*

Results for Cc1ccc(-n2c(Cl)c(Cl)nc(Cl)c2=O)cc1 ?
RBX1-CUL1 inh: 45*

What do the screens show for `Cc1ccc(-n2nc3ccc4nonc4c3n2)cc1`?
RBX1-CUL1 inh: -2

How did CC1=C([N+](=O)[O-])CS(=O)(=O)/C1=C\c1ccco1 do in these assays?
RBX1-CUL1 inh: 7

Results for Brc1ccc(-c2cn3ccncc3n2)cc1 ?
RBX1-CUL1 inh: 29*

How did COc1ccccc1/C=C1\C(=O)NN(c2cccc(Cl)c2)C1=O do in these assays?
RBX1-CUL1 inh: 6

Results for Cc1cc(C)c2c(=O)[nH]c(SCC(=O)c3ccc(O)c(O)c3)nc2n1 ?
RBX1-CUL1 inh: 4

Results for CCOc1ccc2cc(S(=O)(=O)O)ccc2c1N ?
RBX1-CUL1 inh: 8

What do the screens show for `Cc1ccccc1N1C(=O)/C(=C/c2cccn2-c2cccc(C(=O)O)c2)C(=O)NC1=S`?
RBX1-CUL1 inh: 102*

What do the screens show for `O=C1/C(=C\c2cn(Cc3ccc(F)cc3)c3ccccc23)SC(=Nc2ccccc2)N1CCc1ccccc1`?
RBX1-CUL1 inh: -1

How did CC(C)CN1C(=O)C(Cc2ccc(-c3cccc(C(=O)O)c3)o2)=NC1=S do in these assays?
RBX1-CUL1 inh: 28*

Results for CCCCCOc1ccc(C2C(C(=O)c3cc4ccccc4o3)C(=O)C(=O)N2c2nc3ccc(OCC)cc3s2)cc1OC (stereo not given) ?
RBX1-CUL1 inh: -6

Results for COc1cccc(S(=O)(=O)NCC(=O)N2CCCCC2C)c1 (stereo not given) ?
RBX1-CUL1 inh: 20

How did O=C(O)COc1ccc(Br)cc1/C=C1\SC(=O)N(Cc2ccc(F)cc2)C1=O do in these assays?
RBX1-CUL1 inh: 1

How did CCOc1ccccc1/C=C1\C(=O)NN(c2ccc(Br)cc2)C1=O do in these assays?
RBX1-CUL1 inh: -2

From PubChem BioAssay
